Results published in ChEMBL document CHEMBL3988442, “University of Dundee, Small-Polar-MMV Screening Library” (2021).

These compounds were tested against T1, Aspartate--tRNA(Asp/Asn) ligase (Mycobacterium tuberculosis (strain ATCC 25618 / H37Rv)) (UniProt P9WFW3) (assay: Assay for Asp RNA synthetase-1 from Mycobacterium tuberculosis). Settings: 30 µM.
T1 sequence (whole entry): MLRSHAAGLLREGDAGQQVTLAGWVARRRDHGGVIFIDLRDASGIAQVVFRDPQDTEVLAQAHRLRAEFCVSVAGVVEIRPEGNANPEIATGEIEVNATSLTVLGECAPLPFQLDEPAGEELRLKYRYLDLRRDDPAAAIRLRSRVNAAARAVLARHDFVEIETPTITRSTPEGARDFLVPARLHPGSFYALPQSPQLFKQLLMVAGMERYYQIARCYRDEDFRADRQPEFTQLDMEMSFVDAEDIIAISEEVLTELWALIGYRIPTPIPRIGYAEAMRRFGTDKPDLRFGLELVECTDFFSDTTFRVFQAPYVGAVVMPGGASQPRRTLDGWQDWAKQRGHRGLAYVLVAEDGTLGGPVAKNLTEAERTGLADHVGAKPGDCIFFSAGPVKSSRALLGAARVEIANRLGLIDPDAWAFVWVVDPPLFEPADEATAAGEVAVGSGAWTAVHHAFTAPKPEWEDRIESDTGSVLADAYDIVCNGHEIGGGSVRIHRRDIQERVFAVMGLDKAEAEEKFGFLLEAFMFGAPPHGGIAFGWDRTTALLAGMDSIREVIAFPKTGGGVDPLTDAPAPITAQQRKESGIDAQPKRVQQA
Type: functional
Set-up: scale not given: in the data most compounds retested in dose-response had high values

SMILES | Percent Effect [%]
O=C1NC2(CCN(C(=O)c3ccccc3)CC2)CC1c1cccnc1 (stereo not given) | -4.95
Cc1cc(NS(=O)(=O)c2ccccc2F)ccc1-n1cccc1C(=O)O | 6.98
CC(C)(C)c1nnc(CN2CCN(CC(O)c3ccccc3)CC2)o1 (stereo not given) | -8.31
COCC(O)CNC(=O)c1cnc(-c2ccccc2)nc1O (stereo not given) | 2.15
O=C(NCC1CCOC1)c1cc(-c2cccc(Cl)c2)on1 (stereo not given) | 1.64
CC(C)n1cc(C(=O)N2Cc3ccccc3OC3(CCOCC3)C2)cn1 | -1.29
Cc1cc(C(=O)N2CCCC(n3cncn3)C2)c(C)n1C1CC1 (stereo not given) | -2.4
CC1CCCN(Cc2csc(-c3ncccn3)n2)CC1 (stereo not given) | -2.94
COc1cccc(C(=O)N2CCCC(C(=O)CCc3ccccc3)C2)c1 (stereo not given) | 4.2
CS(=O)(=O)NCC1CCCN(C(=O)COc2ccc(F)cc2)C1 (stereo not given) | -1.75
Cc1ccccc1CSCCn1nc2ccccn2c1=O | -1.33
O=C1CC[C@H]2[C@H](CCN2C(=O)C2CCOCC2)N1Cc1ccncc1 | -6.47
CN(Cc1ccccc1)CC1(O)CCCN(CC(C)(C)C)C1=O (stereo not given) | -7.46
Cc1cc(C)n(CCC(=O)N2CCCC(n3cncn3)C2)n1 (stereo not given) | -6.22
CC(C)c1nn(C)c(N(C)C)c1CNCc1ccc2c(c1)OCO2 | -1.77
NC(=O)N1CCC2(CC1)CN(c1ccsc1)C(=O)CO2 | 1.31
O=C(c1ccccn1)N1CCc2c(nc(N3CCCC3)[nH]c2=O)C1 | -2.28
O=C(NCC(O)c1ccc(F)c(F)c1)c1cccnc1O (stereo not given) | 2.78
CNc1nc(C)c(C(=O)N2CCCCC2CN2CCCCCC2)s1 (stereo not given) | 1.75
O=C1OC2(CCNCC2)CN1CC(=O)N1CCCC1c1ccco1 (stereo not given) | -0.636
